# Data: the supplement of paper PMC10849652
# The full data set covers some 7,900 targets. This sample favours those with a hit. About 0.6% of all pairs of compound and target were hits. Unmarked numbers belong to inactive results.
# Legend:
# Assay in all cases: log2 fold change, soluble protein after heating vs DMSO (PISA); higher = thermal stabilisation; K562 cells, 10 uM, 30 min; active = over 0.2 and 3.5 SD of the protein, either way, in both replicates (recomputed)
# [1] = compound: COC1=CC=C(C=C1)CN2C=CC3=C2C=C(C=C3)C(=O)NO
# Method in brief: (§1)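 Thermal stability values are relative to control samples and come from duplicates. They are expressed as log2 fold changes. For measurement, K562 cells (2×10^6 cells/mL) received 10 μM compound for 30 min, and aliquots were heated for 3 min over 48°C-58°C, pooled, and extracted at 4°C in PBS with 0.5% NP-40. Soluble protein, the supernatant after 21,000xg for 90 min, was quantified by TMTpro 16plex LC-MS/MS with equalised channel sums.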
# [2] = compound: CO[C@H]1C[C@@H]2CC[C@@H](C)[C@@](O)(O2)C(=O)C(=O)N2CCCC[C@H]2C(=O)O[C@H]([C@H](C)C[C@@H]2CC[C@H](n3cnnn3)[C@H](OC)C2)CC(=O)[C@H](C)/C=C(\C)[C@@H](O)[C@@H](OC)C(=O)[C@H](C)C[C@H](C)/C=C/C=C/C=C/1C [zotarolimus]
# Method in brief: as §1
# [3] = compound: COc1cc(Nc2ncc3c(n2)-c2ccc(Cl)cc2C(c2c(F)cccc2OC)=NC3)ccc1C(=O)O [alisertib]
# Method in brief: as §1
# [4] = compound: COc1cc2ncnc(Nc3ccc(F)c(Cl)c3)c2cc1OCCCN1CCOCC1 [gefitinib]
# Method in brief: as §1
# [5] = compound: COc1cccc2cc(-c3nc([C@H]4CC[C@H](C(=O)O)CC4)n4ncnc(N)c34)[nH]c12
# Method in brief: as §1
# [6] = compound: C[C@@H](Oc1cc(-c2cnn(C3CCNCC3)c2)cnc1N)c1c(Cl)ccc(F)c1Cl [crizotinib]
# Method in brief: as §1
# [7] = compound: C[C@H](C1=CC=C(C=C1)C(=O)NC2=C3C=CNC3=NC=C2)N
# Method in brief: as §1
# [8] = compound: C[C@H](Nc1ncnc2nc[nH]c12)c1cc2cccc(Cl)c2c(=O)n1-c1ccccc1 [duvelisib]
# Method in brief: as §1
# [9] = compound: Cc1cc(SCc2sc(-c3ccc(C(F)(F)F)cc3)nc2C)ccc1OCC(=O)O
# Method in brief: as §1
# [10] = compound: Cc1ccc(-n2nc(C(C)(C)C)cc2NC(=O)Nc2ccc(OCCN3CCOCC3)c3ccccc23)cc1 [doramapimod]
# Method in brief: as §1
# [11] = compound: Cc1ccc(C(=O)N(CCCN)[C@@H](c2nc3cc(Cl)ccc3c(=O)n2Cc2ccccc2)C(C)C)cc1 [ispinesib]
# Method in brief: as §1
# [12] = compound: COc1cc2nc(-c3cc(F)ccc3O)nc(N[C@@H]3CNC[C@H]3C(C)(C)O)c2cc1OC
# Method in brief: as §1
# [13] = compound: CS(=O)(=O)CCNCc1ccc(-c2ccc3ncnc(Nc4ccc(OCc5cccc(F)c5)c(Cl)c4)c3c2)o1 [lapatinib]
# Method in brief: as §1
# [14] = compound: CS(=O)(=O)N1CCN(Cc2cc3nc(-c4cccc5[nH]ncc45)nc(N4CCOCC4)c3s2)CC1 [pictilisib]
# Method in brief: as §1
# [15] = compound: Cc1cc(Nc2cc(CN3CCOCC3)c3nc(C)c(Cc4ccc(Cl)cc4F)n3n2)n[nH]1 [gandotinib]
# Method in brief: as §1
# [16] = compound: COc1cc(C(=O)O)ccc1NC(=O)[C@@H]1N[C@@H](CC(C)(C)C)[C@](C#N)(c2ccc(Cl)cc2F)[C@H]1c1cccc(Cl)c1F [idasanutlin]
# Method in brief: as §1
# [17] = compound: Cc1cc(Nc2cc(N3CCN(C)CC3)nc(Sc3ccc(NC(=O)C4CC4)cc3)n2)n[nH]1 [tozasertib]
# Method in brief: as §1
# [18] = compound: CON(C)C(=O)N1N=C(c2cc(F)ccc2F)S[C@@]1(CCCN)c1ccccc1 [filanesib]
# Method in brief: as §1
# [19] = compound: CS(=O)(=O)c1ccc(-c2cnc(N)c(C(=O)Nc3ccccc3)n2)cc1
# Method in brief: as §1
# [20] = compound: C[C@@H]1COCCN1C2=NC(=NC(=C2)C3(CC3)S(=O)(=O)C)C4=C5C=CNC5=CC=C4
# Method in brief: as §1
# Sequence of UniProt Q96RV3 (Q96RV3 whole entry, looked up): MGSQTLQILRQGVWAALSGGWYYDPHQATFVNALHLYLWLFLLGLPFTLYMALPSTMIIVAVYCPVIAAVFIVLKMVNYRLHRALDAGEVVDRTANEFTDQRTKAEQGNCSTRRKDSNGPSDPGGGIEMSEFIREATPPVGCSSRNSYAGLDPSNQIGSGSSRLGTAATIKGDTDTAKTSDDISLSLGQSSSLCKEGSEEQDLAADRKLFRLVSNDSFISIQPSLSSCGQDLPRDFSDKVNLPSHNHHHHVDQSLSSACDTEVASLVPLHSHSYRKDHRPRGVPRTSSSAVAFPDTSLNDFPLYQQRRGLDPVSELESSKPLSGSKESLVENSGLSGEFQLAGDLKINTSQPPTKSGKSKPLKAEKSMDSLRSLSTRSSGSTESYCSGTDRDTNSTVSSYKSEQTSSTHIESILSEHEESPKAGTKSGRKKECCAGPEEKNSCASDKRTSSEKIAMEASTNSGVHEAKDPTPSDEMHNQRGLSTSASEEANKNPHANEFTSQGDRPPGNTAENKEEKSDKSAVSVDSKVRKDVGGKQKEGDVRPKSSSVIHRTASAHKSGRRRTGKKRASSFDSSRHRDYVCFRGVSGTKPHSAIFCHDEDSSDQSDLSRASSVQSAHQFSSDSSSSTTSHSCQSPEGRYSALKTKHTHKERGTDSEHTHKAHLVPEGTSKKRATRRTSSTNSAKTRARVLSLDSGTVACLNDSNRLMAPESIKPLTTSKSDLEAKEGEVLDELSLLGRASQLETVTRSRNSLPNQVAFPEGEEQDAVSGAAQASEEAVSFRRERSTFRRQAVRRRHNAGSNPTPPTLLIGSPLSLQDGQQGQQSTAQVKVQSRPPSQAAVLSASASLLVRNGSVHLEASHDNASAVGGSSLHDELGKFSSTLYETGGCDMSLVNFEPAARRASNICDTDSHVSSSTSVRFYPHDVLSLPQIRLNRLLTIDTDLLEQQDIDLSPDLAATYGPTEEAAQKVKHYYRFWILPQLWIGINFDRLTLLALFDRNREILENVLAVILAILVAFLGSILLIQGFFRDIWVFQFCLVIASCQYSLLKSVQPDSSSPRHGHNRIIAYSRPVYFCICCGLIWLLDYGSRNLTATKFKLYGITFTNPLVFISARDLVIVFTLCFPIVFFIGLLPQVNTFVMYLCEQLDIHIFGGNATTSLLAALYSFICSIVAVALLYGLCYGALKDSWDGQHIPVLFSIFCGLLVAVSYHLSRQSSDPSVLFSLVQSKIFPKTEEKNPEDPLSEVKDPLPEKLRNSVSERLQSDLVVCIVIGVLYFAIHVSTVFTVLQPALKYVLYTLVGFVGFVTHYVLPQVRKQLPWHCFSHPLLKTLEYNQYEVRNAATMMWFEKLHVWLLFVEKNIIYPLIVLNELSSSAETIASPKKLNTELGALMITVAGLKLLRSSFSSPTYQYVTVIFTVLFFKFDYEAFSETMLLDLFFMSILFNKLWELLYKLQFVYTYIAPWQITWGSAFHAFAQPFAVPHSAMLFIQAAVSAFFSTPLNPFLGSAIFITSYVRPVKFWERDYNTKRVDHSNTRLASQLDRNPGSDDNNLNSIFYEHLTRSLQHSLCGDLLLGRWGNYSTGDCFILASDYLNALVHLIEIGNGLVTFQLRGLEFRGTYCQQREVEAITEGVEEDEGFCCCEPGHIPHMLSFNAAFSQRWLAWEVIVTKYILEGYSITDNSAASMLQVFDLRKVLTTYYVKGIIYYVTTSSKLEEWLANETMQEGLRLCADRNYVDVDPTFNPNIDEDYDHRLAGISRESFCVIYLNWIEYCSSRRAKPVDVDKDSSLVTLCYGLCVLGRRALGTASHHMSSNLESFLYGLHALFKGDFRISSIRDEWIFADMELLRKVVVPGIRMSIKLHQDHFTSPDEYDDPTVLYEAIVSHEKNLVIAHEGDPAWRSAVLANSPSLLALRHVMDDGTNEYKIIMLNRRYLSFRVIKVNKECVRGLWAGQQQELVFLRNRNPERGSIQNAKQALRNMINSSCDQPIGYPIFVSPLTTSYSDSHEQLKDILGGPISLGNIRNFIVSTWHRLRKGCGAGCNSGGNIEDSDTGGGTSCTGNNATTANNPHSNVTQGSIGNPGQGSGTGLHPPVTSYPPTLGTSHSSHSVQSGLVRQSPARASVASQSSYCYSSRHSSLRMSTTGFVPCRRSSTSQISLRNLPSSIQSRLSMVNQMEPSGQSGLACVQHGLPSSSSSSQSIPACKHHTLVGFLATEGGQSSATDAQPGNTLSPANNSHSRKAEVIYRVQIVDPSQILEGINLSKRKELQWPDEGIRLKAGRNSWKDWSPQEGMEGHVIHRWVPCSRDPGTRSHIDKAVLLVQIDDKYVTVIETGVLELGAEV
# Sequence of UniProt P11309 (P11309 whole entry, looked up): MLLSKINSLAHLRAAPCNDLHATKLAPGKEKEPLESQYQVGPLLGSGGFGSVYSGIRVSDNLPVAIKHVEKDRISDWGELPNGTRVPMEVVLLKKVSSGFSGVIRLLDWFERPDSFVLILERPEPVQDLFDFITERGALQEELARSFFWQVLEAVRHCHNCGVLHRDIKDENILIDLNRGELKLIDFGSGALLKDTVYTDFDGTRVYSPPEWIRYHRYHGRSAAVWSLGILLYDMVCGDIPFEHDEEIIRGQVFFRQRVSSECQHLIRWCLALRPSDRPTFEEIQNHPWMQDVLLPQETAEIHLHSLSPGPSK
# Sequence of UniProt Q8NDX5 (Q8NDX5 whole entry, looked up): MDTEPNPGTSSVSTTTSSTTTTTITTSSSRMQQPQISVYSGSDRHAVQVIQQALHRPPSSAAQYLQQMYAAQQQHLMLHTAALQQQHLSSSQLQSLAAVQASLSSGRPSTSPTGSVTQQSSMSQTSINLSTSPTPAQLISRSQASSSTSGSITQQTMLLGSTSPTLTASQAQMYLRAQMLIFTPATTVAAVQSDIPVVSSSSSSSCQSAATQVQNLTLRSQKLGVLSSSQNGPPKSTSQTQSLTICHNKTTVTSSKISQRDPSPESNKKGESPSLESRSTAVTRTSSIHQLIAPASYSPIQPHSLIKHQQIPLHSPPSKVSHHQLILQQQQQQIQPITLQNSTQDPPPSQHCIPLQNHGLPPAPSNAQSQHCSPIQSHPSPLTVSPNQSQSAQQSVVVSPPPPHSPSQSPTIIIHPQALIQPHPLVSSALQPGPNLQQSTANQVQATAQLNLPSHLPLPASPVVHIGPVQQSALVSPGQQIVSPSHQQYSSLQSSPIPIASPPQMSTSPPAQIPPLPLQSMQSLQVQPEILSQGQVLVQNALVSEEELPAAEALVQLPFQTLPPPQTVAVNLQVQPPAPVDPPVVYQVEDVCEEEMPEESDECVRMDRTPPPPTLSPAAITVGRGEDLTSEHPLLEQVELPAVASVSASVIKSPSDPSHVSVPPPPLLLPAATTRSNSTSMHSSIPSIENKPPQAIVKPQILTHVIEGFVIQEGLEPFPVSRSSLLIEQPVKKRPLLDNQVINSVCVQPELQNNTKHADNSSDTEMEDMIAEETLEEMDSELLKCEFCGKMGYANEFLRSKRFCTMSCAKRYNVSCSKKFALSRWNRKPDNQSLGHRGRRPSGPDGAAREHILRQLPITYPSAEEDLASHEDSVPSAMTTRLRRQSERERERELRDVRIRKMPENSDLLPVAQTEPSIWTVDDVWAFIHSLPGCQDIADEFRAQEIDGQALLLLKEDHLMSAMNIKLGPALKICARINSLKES
# Sequence of UniProt Q9BZL4 (Q9BZL4 whole entry, looked up): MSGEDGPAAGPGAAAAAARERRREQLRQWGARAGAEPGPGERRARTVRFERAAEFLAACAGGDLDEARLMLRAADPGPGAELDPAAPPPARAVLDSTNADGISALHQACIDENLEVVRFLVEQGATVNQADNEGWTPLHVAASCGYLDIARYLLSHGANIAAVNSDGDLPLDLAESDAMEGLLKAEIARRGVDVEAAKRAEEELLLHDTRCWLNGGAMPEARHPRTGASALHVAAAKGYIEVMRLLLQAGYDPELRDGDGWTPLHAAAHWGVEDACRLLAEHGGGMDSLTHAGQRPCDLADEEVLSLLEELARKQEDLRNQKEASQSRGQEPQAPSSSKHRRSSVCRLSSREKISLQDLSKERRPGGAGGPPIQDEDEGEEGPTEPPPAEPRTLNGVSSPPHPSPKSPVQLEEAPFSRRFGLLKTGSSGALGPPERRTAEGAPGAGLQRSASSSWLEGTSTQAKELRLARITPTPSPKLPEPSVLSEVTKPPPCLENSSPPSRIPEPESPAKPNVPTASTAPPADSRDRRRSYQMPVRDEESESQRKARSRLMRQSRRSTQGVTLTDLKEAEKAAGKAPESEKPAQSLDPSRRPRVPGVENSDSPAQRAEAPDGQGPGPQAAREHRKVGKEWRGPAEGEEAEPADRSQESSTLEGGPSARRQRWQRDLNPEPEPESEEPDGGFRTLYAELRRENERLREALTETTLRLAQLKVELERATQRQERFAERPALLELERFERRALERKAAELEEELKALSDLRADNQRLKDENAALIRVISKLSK
# Sequence of UniProt Q15126 (Q15126 whole entry, looked up): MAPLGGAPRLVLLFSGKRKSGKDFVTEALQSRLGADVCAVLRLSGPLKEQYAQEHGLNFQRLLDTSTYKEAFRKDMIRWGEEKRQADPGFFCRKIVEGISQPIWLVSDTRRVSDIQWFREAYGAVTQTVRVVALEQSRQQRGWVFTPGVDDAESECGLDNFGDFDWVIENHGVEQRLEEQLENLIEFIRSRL
# Sequence of UniProt P60484 (P60484 whole entry, looked up): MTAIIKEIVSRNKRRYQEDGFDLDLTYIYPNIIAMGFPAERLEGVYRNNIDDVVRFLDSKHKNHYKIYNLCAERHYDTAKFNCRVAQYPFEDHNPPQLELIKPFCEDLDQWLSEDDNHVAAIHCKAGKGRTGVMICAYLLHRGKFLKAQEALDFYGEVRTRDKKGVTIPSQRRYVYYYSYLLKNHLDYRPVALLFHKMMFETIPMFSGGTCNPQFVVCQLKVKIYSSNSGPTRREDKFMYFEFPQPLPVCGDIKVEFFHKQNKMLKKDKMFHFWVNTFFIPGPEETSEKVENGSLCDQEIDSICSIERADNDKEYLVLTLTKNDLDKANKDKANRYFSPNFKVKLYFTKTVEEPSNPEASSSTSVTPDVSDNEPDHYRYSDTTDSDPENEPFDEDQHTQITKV
target,measurement,setting,value
PCBP2 (UniProt F8VZX2),log2 fold change,[1],0.03
same,log2 fold change,[2],0.158
same,log2 fold change,[3],-0.04
same,log2 fold change,[4],-0.111
same,log2 fold change,[5],-0.018
same,log2 fold change,[6],-0.273
same,log2 fold change,[7],0.234
same,log2 fold change,[8],-0.147
same,log2 fold change,[9],0.065
same,log2 fold change,[10],-0.107
same,log2 fold change,[11],-0.124
PSMC1 (UniProt G3V4X1),log2 fold change,[2],-0.045
same,log2 fold change,[12],-0.106
same,log2 fold change,[4],-0.036
same,log2 fold change,[13],-0.105
same,log2 fold change,[14],-0.071
same,log2 fold change,[7],0.099
same,log2 fold change,[15],0.066
PUF60 isoform 2 (UniProt Q9UHX1),log2 fold change,[2],0.18
same,log2 fold change,[16],-0.042
same,log2 fold change,[3],-0.203
same,log2 fold change,[12],-0.071
same,log2 fold change,[5],0.027
same,log2 fold change,[13],0.407
same,log2 fold change,[7],-0.591
same,log2 fold change,[8],0.163
same,log2 fold change,[17],0.193
same,log2 fold change,[9],0.04
same,log2 fold change,[11],0.173
PTEN isoform 2 (UniProt P60484),log2 fold change,[1],0.081
same,log2 fold change,[12],-0.251
same,log2 fold change,[13],0.094
same,log2 fold change,[14],-0.028
same,log2 fold change,[6],0.077
same,log2 fold change,[15],0.312
same,log2 fold change,[10],0.001
same,log2 fold change,[11],0.024
PRKX (UniProt P51817),log2 fold change,[3],0.014
same,log2 fold change,[5],0.098
PCF11 (UniProt O94913),log2 fold change,[1],-0.169
same,log2 fold change,[2],-0.119
same,log2 fold change,[16],-0.097
same,log2 fold change,[3],0.015
same,log2 fold change,[12],0.076
same,log2 fold change,[5],0.106
same,log2 fold change,[13],0.012
same,log2 fold change,[14],0.027
same,log2 fold change,[6],-0.137
same,log2 fold change,[7],0.211
same,log2 fold change,[15],-0.149
same,log2 fold change,[10],0.051
same,log2 fold change,[11],-0.533
PSMA3 (UniProt H0YJ03),log2 fold change,[1],0.362
same,log2 fold change,[2],-0.004
same,log2 fold change,[16],0.009
same,log2 fold change,[12],0.203
same,log2 fold change,[13],0.021
same,log2 fold change,[6],0.081
same,log2 fold change,[7],0.099
same,log2 fold change,[8],0.092
same,log2 fold change,[17],-0.049
same,log2 fold change,[9],-0.07
same,log2 fold change,[10],0.072
same,log2 fold change,[11],-0.213
PPP1R12B isoform 6 (UniProt O60237),log2 fold change,[4],0.077
PSMA3 (UniProt G3V4X5),log2 fold change,[1],-0.122
same,log2 fold change,[12],0.255
same,log2 fold change,[13],-0.18
same,log2 fold change,[6],-0.277
same,log2 fold change,[10],0.149
same,log2 fold change,[11],-0.081
PIM1 isoform 2 (UniProt P11309),log2 fold change,[3],0.267
same,log2 fold change,[5],-0.327
same,log2 fold change,[14],-0.126
same,log2 fold change,[15],-0.084
PMVK (UniProt Q15126),log2 fold change,[18],0.198
same,log2 fold change,[2],0.083
same,log2 fold change,[16],0.064
same,log2 fold change,[3],0.047
same,log2 fold change,[4],-0.189
same,log2 fold change,[5],-0.144
same,log2 fold change,[14],0.073
same,log2 fold change,[19],0.088
same,log2 fold change,[20],0.02
same,log2 fold change,[7],0.083
same,log2 fold change,[8],-0.055
same,log2 fold change,[15],-0.705 (active)
same,log2 fold change,[17],-0.186
same,log2 fold change,[9],0.333
PPP1R12C (UniProt Q9BZL4),log2 fold change,[18],0.066
same,log2 fold change,[3],0.071
same,log2 fold change,[12],-0.237
same,log2 fold change,[4],0.074
same,log2 fold change,[5],-0.009
same,log2 fold change,[13],0.084
same,log2 fold change,[14],-0.228
same,log2 fold change,[19],-0.016
same,log2 fold change,[20],-0.198
same,log2 fold change,[8],-0.011
same,log2 fold change,[15],-0.001
same,log2 fold change,[17],0.091
same,log2 fold change,[9],0.018
same,log2 fold change,[11],-0.009
PHC3 isoform 7 (UniProt Q8NDX5),log2 fold change,[1],0.287
same,log2 fold change,[18],-0.029
same,log2 fold change,[2],0.001
same,log2 fold change,[3],-0.121
same,log2 fold change,[12],-0.03
same,log2 fold change,[4],-0.153
same,log2 fold change,[5],0.203
same,log2 fold change,[13],0.05
same,log2 fold change,[19],-0.068
same,log2 fold change,[6],-0.194
same,log2 fold change,[20],0.317
same,log2 fold change,[7],0.073
same,log2 fold change,[10],0.131
PCNX1 (UniProt Q96RV3),log2 fold change,[3],-0.059
same,log2 fold change,[12],0.34
same,log2 fold change,[4],-0.028
same,log2 fold change,[5],0.035
same,log2 fold change,[13],-0.475
same,log2 fold change,[20],0.257
same,log2 fold change,[17],0.071
PRKD2 (UniProt M0R346),log2 fold change,[18],0.038
same,log2 fold change,[14],0.06
same,log2 fold change,[19],-0.025
same,log2 fold change,[20],0.241
same,log2 fold change,[15],0.109
PDE4DIP (UniProt E9PS60),log2 fold change,[1],0
same,log2 fold change,[2],-0.032
same,log2 fold change,[6],-0.225
same,log2 fold change,[7],0.212
same,log2 fold change,[10],0.102
